Molecules are shown by their SMILES. Values without a mark were called inactive. How the calls were made is not given here.

Chain of Pantothenate synthetase (Mycobacterium tuberculosis (strain ATCC 25618 / H37Rv)) (P9WIL5 whole entry, looked up): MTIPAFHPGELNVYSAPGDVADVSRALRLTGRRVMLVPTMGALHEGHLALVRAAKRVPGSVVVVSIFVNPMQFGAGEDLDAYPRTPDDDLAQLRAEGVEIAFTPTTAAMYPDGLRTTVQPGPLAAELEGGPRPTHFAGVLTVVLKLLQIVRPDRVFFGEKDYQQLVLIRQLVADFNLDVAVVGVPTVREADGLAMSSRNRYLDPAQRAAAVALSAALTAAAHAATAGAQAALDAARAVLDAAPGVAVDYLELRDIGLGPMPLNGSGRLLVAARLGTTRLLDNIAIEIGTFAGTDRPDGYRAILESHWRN

This assay concerns the target Pantothenate synthetase (Mycobacterium tuberculosis (strain ATCC 25618 / H37Rv)) (UniProt P9WIL5). Put plainly: Coupled enzyme confirmation of inhibitors against recombinant Mtb PanC (AID 375).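 Further: 0% = full reaction with vehicle and 100% = no enzyme background.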 The conditions noted are these: coupled enzyme assay; at 10 µM, hits give high values.
Turning to `O=C1COc2ccc(C(=O)NCc3ccco3)cc2N1`, the inhibition was 0%.
As for `COc1ccc(S(=O)(=O)NCC(=O)N(CC(=O)NCC2CCCO2)c2ccccc2C)cc1` (stereo not given), the inhibition is 8%.
As for `CCc1nnc(NC(=O)c2cc3c(s2)CCCCC3)s1`, the figure is 0%; as for `O=C(Cn1ncc2c1-c1ccccc1OC2)N1CCN(c2ccccn2)CC1`, 0%.
As for `CCOCC(O)CS(=O)Cc1ccccc1` (stereo not given), the figure is 0%; as for `Cc1cc(/C=N/n2cnnc2)c(C)n1-c1ccc(Cl)cc1Cl`, 1%.
For `Cc1cc2c(c(=O)n1CCN(C)C)C(c1ccncc1)C(C#N)=C(N)O2` (stereo not given) the value was 0%; for `Cc1cc(=O)oc2c(CN3CCN(C)CC3)c(O)c(Cl)cc12`, 7%; for `CCOC(=O)CNc1ccc2c(c1)OCO2`, 0%.
On to `CSc1nc(N)nc(SCCS(=O)(=O)c2ccc(Cl)cc2)c1C#N`, for which the inhibition is 0%.
As for `CCSc1nncn1/N=C/c1ccc(OC)c(OC)c1`, the figure is 4%.
In the case of `CCOC(=O)c1c(C)[nH]c(C(=O)COC(=O)C2CC2C)c1C` (stereo not given), the inhibition is 0%.
Turning to `COC(=O)c1cc(-c2c(C)oc3cc(O)ccc3c2=O)c(C)o1`, the inhibition is 3%.
Regarding `CCC(=O)Nc1cc2nn(-c3ccccc3)nc2cc1Cl`, the inhibition is 0%.
As for `Cc1nccn1CCCN1C(=O)OC2(CCCCC2)C1(C)O` (stereo not given), the inhibition is 0%.
For `CCOC(=O)c1c(C)n(C)c2ccc(O)c(S(=O)(=O)c3ccccc3)c12` the value was 9%; for `CN(C(=O)C1CCOC1)c1nnc(-c2cccnc2)s1` (stereo not given), 0%.
Regarding `COCn1c(COc2ccccc2)nc2ccccc21`, the inhibition is 0%.
For `Cc1ccc(CN2CCN(C(=O)C3CCC3)CC2)cc1` the value was 3%; for `O=C(O)CCc1ccc(-c2ccc(F)cc2)n1CCC(=O)O`, 0%.
Consider `Cc1cc(C(=O)Nc2c(C)n(C)n(-c3ccccc3)c2=O)c(C)o1`, for which the inhibition was 0%.
Consider `C=CCNC(=O)CN(c1cccc(Br)c1)S(C)(=O)=O`, for which the inhibition is 0%.
Turning to `Cc1c(C(=O)OCc2ccccc2)[nH]c2c1C(=O)CC(c1ccco1)C2` (stereo not given), the inhibition was 1%.
As for `Cc1ccc(C)c(S(=O)(=O)n2cnc3ccccc32)c1`, the figure is 0%; as for `COc1ccc(CCNC(=O)C2CCCN(c3nn4c(=O)cc(C)nc4s3)C2)cc1OC` (stereo not given), 0%.
Consider `COCCCN1C(=O)C(=O)/C(=C(/O)c2ccc(OCC(C)C)cc2C)C1c1cccnc1` (stereo not given), for which the inhibition is 0%.
Turning to `Cc1ccc2c(c1)-c1c(cnn1CC(=O)Nc1ccccc1N1CCN(C)CC1)CO2`, the inhibition is 0%.
As for `c1cc(-c2nc3ccccc3o2)nc(-c2nc3ccccc3o2)c1`, the figure is 0%; as for `Cc1nnc(SCC(=O)N2CCN(S(=O)(=O)c3ccccc3)CC2)[nH]c1=O`, 0%.
As for `Cc1cc(/C=N/n2cnnc2)c(C)n1-c1cccc(Cl)c1`, the figure is 0%; as for `CCn1c(SCC(=O)NC)nnc1C(C)C`, 2%; as for `O=C(NCCCN1CCCC1=O)c1cccnc1`, 4%.
On to `CCCCc1c(O)nc(SCCN(C)C)n(-c2ccccc2)c1=O`, for which the inhibition is 0%.
Turning to `COCCCn1c(SCC(=O)N2CCc3ccccc32)nnc1-c1ccoc1C`, the inhibition was 9%.
As for `CC(C)(C)C(=O)Cn1c(=N)n(Cc2ccccc2)c2ccccc21`, the inhibition is 8%.
For the compound `CCOC(=O)N1CCC(N2C(=O)c3ccccc3C2Nc2ccccc2C)CC1` (stereo not given), the inhibition is 4%.
Regarding `O=C(Nc1ccccc1C(=O)N1CCOCC1)c1cccc(S(=O)(=O)N2CCCC2)c1`, the inhibition is 0%.
As for `CCN(CC)c1ccc2c(c1)CCCN2`, the inhibition was 3%.
As for `Cc1cccc(COc2ccc(/C(O)=C3\C(=O)C(=O)N(CCN(C)C)C3c3ccncc3)cc2)c1` (stereo not given), the inhibition was 13%.
Turning to `CC1CCN(C(=O)CSc2nnc(Cc3cc(=O)[nH]c(=O)[nH]3)n2-c2ccc(Cl)cc2)CC1`, the inhibition is 4%.

For orientation: inhibition means the share of the control response that was lost under treatment.

Source of the values: PubChem BioAssay.
